Assay results published in PubChem BioAssay (NCATS).
“And” between values parts separate entries of the source, which are not always exact repeats. Equal values may be shown once. Inconclusive results are not listed. The source made the active and inactive calls. Unless noted, calls come from the whole dose curve; as a rule, active = well fitted curve in the direction sought with a large enough effect; inconclusive = small, poorly fitted or top-dose-only effect, or another doubt; inactive = no such curve, though single readings can be large; an effect the other way counts as inactive or inconclusive.

How the values were obtained:
[1] = molecular target: Glutathione peroxidase 1 (Homo sapiens) (UniProt P07203); assay: Primary qHTS Assay for Inhibitors of Recombinant Selenoprotein Glutathione Peroxidase 1 (GPX1) (AID 1845191); note: nearly all actives have a fitted effect of over 65% in size; for activity, negative = inhibition: % is set by controls: 0 for no effect and ±100 for the full control effect
Glutathione peroxidase 1 (Homo sapiens), sequence (P07203 whole entry, looked up): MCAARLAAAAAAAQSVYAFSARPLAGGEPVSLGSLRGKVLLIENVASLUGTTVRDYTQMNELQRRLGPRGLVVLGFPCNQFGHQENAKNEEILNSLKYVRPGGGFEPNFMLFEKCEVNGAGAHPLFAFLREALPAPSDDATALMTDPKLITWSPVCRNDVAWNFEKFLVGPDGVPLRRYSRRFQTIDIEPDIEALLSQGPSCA
In short: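 GPX1 10 nM, GR 100 nM, GSH 1 mM, NADPH 0.5 mM, CHP 0.5 mM (final). 30-min cpd preincubation, RT. Ex340/Em450 read t=0, t=15 min.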

[2] = molecular target: Phospholipid hydroperoxide glutathione peroxidase GPX4 (Homo sapiens) (UniProt P36969); assay: Primary qHTS Assay for Inhibitors of Recombinant Selenoprotein Glutathione Peroxidase 4 (GPX4) (AID 1845192); note: series mostly up to about 50 µM; % is set by controls: 0 for no effect and ±100 for the full control effect; nearly all actives have a fitted effect of over 65% in size
Phospholipid hydroperoxide glutathione peroxidase GPX4 (Homo sapiens), sequence (P36969 whole entry, looked up): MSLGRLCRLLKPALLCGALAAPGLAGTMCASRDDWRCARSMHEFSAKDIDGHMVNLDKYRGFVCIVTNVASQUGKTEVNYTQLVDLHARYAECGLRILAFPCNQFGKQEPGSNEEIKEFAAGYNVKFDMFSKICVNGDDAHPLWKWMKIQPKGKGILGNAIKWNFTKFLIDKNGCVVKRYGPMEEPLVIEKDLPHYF
In short: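 qHTS, GR-coupled: GPX4 200 nM + cpd 30 min RT → GSH 1 mM, NADPH 0.5 mM, GR 100 nM → CHP 0.5 mM start; fluor 340/450 at t0 and t15 min; no-enzyme wells as control.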

[3] = molecular target: Luciferin 4-monooxygenase (Photinus pyralis) (UniProt P08659); assay: Primary firefly luciferase (FLuc) qHTS assay for identification of artifact compounds. (AID 1845220); note: nearly all actives have a fitted effect of over 60% in size; note: potency is the fitted concentration of half-maximal effect;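 for activity change, negative = inhibition: series mostly up to about 54 µM; plate controls were DMSO vehicle for no effect and no enzyme for full effect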
In short: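 qHTS, 15 min compound preincubation with substrate (10 uM luciferin, 10 uM ATP) at RT, then 10 nM FLuc; 5 min; luminescence; % inhibition vs no-enzyme/DMSO controls, 4-parameter Hill fit.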

[4] = Primary fluorescence-based thiol-reactive (MSTI) qHTS assay for identification of artifact compounds. (AID 1845221); note: nearly all actives have a fitted effect of over 65% in size; note: potency is the fitted concentration of half-maximal effect;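 for activity change, negative = thiol reactive: series mostly up to about 54 µM; thiol-reactive compounds lower the probe fluorescence signal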
In short: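 Thiol-reactive compounds detected by quenching of 4 uM MSTI fluorescence (525/598 nm) after 1 h room-temperature dark incubation in PBS pH 7.4, 2% DMSO. qHTS titration; percent inhibition Hill-fitted against Acetyl-MSTI/MSTI controls.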

[5] = test system: Nanoluciferase (engineered Oplophorus gracilirostris luciferase); assay: Primary Nanoluciferase (NLuc) qHTS assay for identification of artifact compounds. (AID 1845222); note: series mostly up to about 54 µM
In short: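 Luminescence read-out of secreted NLuc in S16 cell conditioned medium (1:55); compounds tested with 15 min RT preincubation, then Nano-Glo substrate 1:100, 5 min. % inhibition vs no-enzyme and DMSO controls, 4-parameter Hill fit.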

[6] = Primary redox qHTS assay for identification of artifact compounds. (AID 1845223);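 note: 0% = DMSO and 100% = reference compound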
In short: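 Redox-cycling detection via DTT (250 uM final) oxidation coupled to Amplex Red (25 uM)/HRP (250 mU/mL) in HBSS. 15 min preincubation plus 30 min after DTT, room temperature. Ex/Em 525/598 nm; 4-parameter Hill fit against DMSO and 10 uM DA3003.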

[7] = qHTS drug screen for cell cycle checkpoint inhibitors in PARPi-resistant BRCA-mutant ovarian cancer cell lines. (AID 1963452; calls by dose curve; note: potency is the fitted concentration of half-maximal effect); settings: PEO1/OlaR viability, CellTiter-Glo luminescence, 96 h; for Z-AUC: stronger effect = lower value
In short: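 PEO1, PEO4 and PEO1/OlaR ovarian cancer cells, 600 per well, exposed 96 h at 37C to a dilution series. Viability read by CellTiter-Glo luminescence, normalized to DMSO and empty wells; activity summarized as Z-AUC.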

[8] = measured here: PEO1 parental Z-AUC

FC(F)(F)c1cc(-c2ncn(/C=C\c3nnco3)n2)cc(C(F)(F)F)c1
inactive: Potency [1] | Potency [2] | Potency [3] | Potency [4] | Potency [5] | Potency [6]

CCC[C@@H]1O[C@@H]2C[C@H]3[C@@H]4CCC5=CC(=O)C=C[C@]5(C)[C@H]4[C@@H](O)C[C@]3(C)[C@]2(C(=O)CO)O1
inactive: Potency [1] | Potency [2] | Potency [3] | Potency [4] | Potency [5] | Potency [6]

CCCCCCOc1cc2c(cc1N(C)c1ncc(C(=O)O)cn1)C(C)(C)CCC2(C)C
inactive: Potency [1] | Potency [2] | Potency [3] | Potency [4] | Potency [5] | Potency [6]

C[C@@H]1O[C@@H](O[C@H]2[C@H](O[C@H]3[C@H](O[C@H]4CC[C@@]5(C)C(CC[C@]6(C)C5CC=C5[C@@H]7CC(C)(C)CC[C@]7(C(=O)O[C@@H]7O[C@H](CO)[C@@H](O[C@@H]8O[C@@H](C)[C@H](O)[C@@H](O)[C@H]8O)[C@H](O)[C@H]7O)CC[C@]56C)C4(C)C)OC[C@H](O)[C@@H]3O)O[C@H](CO)[C@@H](O)[C@@H]2O)[C@H](O)[C@H](O)[C@H]1O (some centres undefined)
inactive: outcome [1] inactive [at 9.52 µM] | activity change, negative = inhibition [2] 0.115% [at 9.73 µM] | outcome [3] inactive [at 11.6 µM] | activity change, negative = thiol reactive [4] 125% [at 11.5 µM] | activity, negative = inhibition [5] 4.91% [at 11.6 µM] | redox activity (% of DA3003) [6] 19.8% [at 11.5 µM]

CN(C)C1CCN(C(=O)c2ccc(NC(=O)Nc3ccc(-c4nc(N5CCOCC5)nc(N5CCOCC5)n4)cc3)cc2)CC1
-1.87 and -2.03: Z-AUC ([7]; measured here: PEO4 Z-AUC)
-2.41 and -1.47: Z-AUC [7, 8]
inactive: Potency [1] | Potency [2] | Potency [3] | Potency [4] | Potency [5] | Potency [6]
active: Potency [7] 309 nM and 692 nM

C[S+](CC[C@H](N)C(=O)[O-])C[C@H]1O[C@@H](n2cnc3c(N)ncnc32)[C@H](O)[C@@H]1O (some centres undefined)
inactive: Potency [1] | Potency [2] | Potency [3] | Potency [4] | Potency [5] | Potency [6]

CC(=O)OC1CC2C3(C)CCC(OC(=O)CC(=O)O)C(C)(C)C3CCC2(C)C2(C)CCC(C3(C)CCC(=O)O3)C12 (centres undefined)
inactive: Potency [1] | Potency [2] | Potency [3] | Potency [4] | Potency [5] | Potency [6]

COc1c2c(cc3c1-c1c(cc4c(c1OC)OCO4)CC(C)C(C)C3)OCO2 (centres undefined)
inactive: Potency [1] | Potency [2] | Potency [3] | Potency [4] | Potency [5] | Potency [6]

CCC(C)C(=O)OC1CC(O)C23C4OCC5(C(O)CC2C1(C)C(O)O4)C3C(=O)C(O)C1(C)C(O)(c2ccoc2)CC2OC251 (centres undefined)
inactive: Potency [1] | Potency [2] | Potency [3] | Potency [4] | Potency [5] | Potency [6]

CC(=O)c1ccc(O[C@@H]2O[C@H](CO)[C@@H](O)[C@H](O)[C@H]2O)cc1
inactive: Potency [1] | Potency [2] | Potency [3] | Potency [4] | Potency [5] | Potency [6]

C[C@H](N)C(=O)N[C@@H](Cc1ccc(O)cc1)C(=O)N1CCC[C@H]1C(=O)NCC(=O)N[C@@H](CCCCN)C(=O)N[C@@H](Cc1ccccc1)C(N)=O
inactive: activity, negative = inhibition [1] 0.372% [at 9.52 µM] | activity change, negative = inhibition [2] -6.9% [at 9.73 µM] | activity change, negative = inhibition [3] 3.15% [at 11.6 µM] | activity change, negative = thiol reactive [4] -3.19% [at 11.5 µM] | activity, negative = inhibition [5] 4.39% [at 11.6 µM] | redox activity (% of DA3003) [6] -3.11% [at 11.5 µM]

Cc1cc(O)c(-c2ccc([C@@H](C)CN(C)C)cc2)c2c1[nH]c(=O)c1sccc12
-2.02: Z-AUC ([7]; measured here: PEO4 Z-AUC)
-2.07: Z-AUC [7, 8]
inactive: Potency [1] | Potency [2] | Potency [3] | Potency [4] | Potency [5] | Potency [6] | Z-AUC [7] -1.8

COc1ccc(C(=O)Nc2ncc(-c3ccc(C(=O)O)cc3)s2)cc1
active: Potency [3] 2.69 µM
inactive: Potency [1] | Potency [2] | Potency [4] | Potency [5] | Potency [6]

O=C(Nc1ccccc1)N1CCN(Cc2ccc3ccccc3n2)CC1
inactive: Potency [1] | Potency [2] | Potency [3] | Potency [4] | Potency [5] | Potency [6]

Cc1c(F)cc(C(=O)NC2CC2)cc1-c1c(F)cn2c(C(C)(C)C)nnc2c1F
inactive: Potency [1] | Potency [2] | Potency [3] | Potency [4] | Potency [5] | Potency [6] | Z-AUC [7] 0.645
0.963: Z-AUC [7, 8]
1.81: Z-AUC ([7]; measured here: PEO4 Z-AUC)

CC1(C)CC[C@]2(C(=O)O[C@@H]3O[C@H](CO)[C@@H](O)[C@H](O)[C@H]3O)CC[C@]3(C)C(=CCC4[C@@]5(C)C[C@@H](O)[C@H](O)[C@](C)(C=O)C5CC[C@]43C)[C@@H]2[C@@H]1O (some centres undefined)
active: Potency [4] 3.98 µM
inactive: Potency [1] | Potency [2] | Potency [3] | Potency [5] | Potency [6]

CC(Oc1cc(-n2cnc3ccc(CN4CCN(C)CC4)cc32)sc1C(N)=O)c1ccccc1C(F)(F)F (centres undefined)
inactive: Potency [1] | Potency [2] | Potency [3] | Potency [4] | Potency [5] | Potency [6]

Cc1c(C(=O)N2CCOc3ccc(-c4ccc(N)nc4)cc3C2)ccc(S(C)(=O)=O)c1F
inactive: Potency [1] | Potency [2] | Potency [3] | Potency [4] | Potency [5] | Potency [6] | Z-AUC [7] 0.331
0.378: Z-AUC ([7]; measured here: PEO4 Z-AUC)
0.561: Z-AUC [7, 8]

CC1=CC2/C=C(\C)CC[C@@H](O)[C@@H](O)[C@@H]3O[C@@H]3C(=O)[C@]23C(=O)N[C@@H](CC(C)C)[C@@H]3[C@@H]1C (some centres undefined)
inactive: Potency [1] | Potency [2] | Potency [3] | Potency [4] | Potency [5] | Potency [6]

C[C@@H]1O[C@@H](O[C@@H]2[C@@H](O[C@@H]3O[C@@H](C)[C@H](O[C@@H]4OC[C@H](O)[C@H](O[C@@H]5OC[C@@H](O)[C@H](O)[C@H]5O)[C@H]4O)[C@@H](O[C@@H]4OC[C@](O)(CO)[C@H]4O)[C@H]3O)[C@H](OC(=O)[C@]34CCC(C)(C)C[C@H]3C3=CCC5[C@@]6(C)C[C@H](O)[C@H](O[C@@H]7O[C@H](CO[C@@H]8OC[C@H](O)[C@H](O)[C@H]8O)[C@@H](O)[C@H](O)[C@H]7O)C(C)(C)C6CC[C@@]5(C)[C@]3(C)C[C@H]4O)OC[C@H]2O)[C@H](O)[C@H](O)[C@H]1O (some centres undefined)
inactive: activity, negative = inhibition [1] 1.11% [at 9.52 µM] | activity change, negative = inhibition [2] -0.822% [at 9.73 µM] | activity change, negative = inhibition [3] 1.22% [at 11.6 µM] | activity change, negative = thiol reactive [4] 203% [at 11.5 µM] | activity, negative = inhibition [5] 1.99% [at 11.6 µM] | redox activity (% of DA3003) [6] 6.31% [at 11.5 µM]

OC[C@H]1O[C@@H](O[C@H]2[C@H](OCCc3ccccc3)O[C@H](CO)[C@@H](O)[C@@H]2O)[C@H](O)[C@@H](O)[C@@H]1O
inactive: Potency [1] | Potency [2] | Potency [3] | Potency [5] | Potency [6]
active: Potency [4] 10.3 µM

CCCCc1ccc(C(=O)Nc2cc(-c3ccc(Cl)cc3)nn2-c2ccc(Cl)cc2)cc1
inactive: Potency [1] | Potency [2] | Potency [3] | Potency [4] | Potency [5] | Potency [6]
